Experimental data published in ChEMBL document CHEMBL2218924, “A broad activity screen in support of a chemogenomic map for kinase signalling research and drug discovery” (Biochem J, 2013).

What was measured:
[1] = target: Death-associated protein kinase 1 (Homo sapiens) (UniProt P53355); conditions: at 10 µM
[2] = target: Death-associated protein kinase 2 (Homo sapiens) (UniProt Q9UIK4); conditions: at 1 µM
[3] = target: T1, Serine/threonine-protein kinase DCLK2 (Homo sapiens) (UniProt Q8N568); conditions: at 1 µM
T1 sequence (whole entry): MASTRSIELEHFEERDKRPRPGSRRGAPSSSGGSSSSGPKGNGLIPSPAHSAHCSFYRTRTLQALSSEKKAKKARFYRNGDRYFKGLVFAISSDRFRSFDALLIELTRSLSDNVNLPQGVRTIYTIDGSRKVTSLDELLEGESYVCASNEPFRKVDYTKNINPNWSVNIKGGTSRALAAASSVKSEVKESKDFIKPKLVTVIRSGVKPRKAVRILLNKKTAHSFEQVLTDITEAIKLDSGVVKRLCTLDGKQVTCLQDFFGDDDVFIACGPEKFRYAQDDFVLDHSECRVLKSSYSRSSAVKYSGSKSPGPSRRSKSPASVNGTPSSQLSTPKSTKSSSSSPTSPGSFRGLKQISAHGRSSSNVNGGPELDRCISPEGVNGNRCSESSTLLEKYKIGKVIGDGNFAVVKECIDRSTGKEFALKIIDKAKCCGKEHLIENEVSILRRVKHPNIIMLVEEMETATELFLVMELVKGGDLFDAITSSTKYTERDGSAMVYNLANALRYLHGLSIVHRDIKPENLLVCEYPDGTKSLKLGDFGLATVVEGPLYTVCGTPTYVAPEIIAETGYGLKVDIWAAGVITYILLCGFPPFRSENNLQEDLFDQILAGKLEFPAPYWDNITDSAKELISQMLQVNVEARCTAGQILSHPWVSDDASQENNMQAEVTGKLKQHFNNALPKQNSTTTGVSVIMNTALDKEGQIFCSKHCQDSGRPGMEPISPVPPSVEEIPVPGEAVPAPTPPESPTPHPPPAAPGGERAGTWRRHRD

[4] = target: T1, Serine/threonine-protein kinase DCLK2 (Homo sapiens); conditions: at 10 µM
[5] = target: T2, Discoidin domain-containing receptor 2 (Homo sapiens) (UniProt Q16832); conditions: at 1 µM
T2 sequence (whole entry): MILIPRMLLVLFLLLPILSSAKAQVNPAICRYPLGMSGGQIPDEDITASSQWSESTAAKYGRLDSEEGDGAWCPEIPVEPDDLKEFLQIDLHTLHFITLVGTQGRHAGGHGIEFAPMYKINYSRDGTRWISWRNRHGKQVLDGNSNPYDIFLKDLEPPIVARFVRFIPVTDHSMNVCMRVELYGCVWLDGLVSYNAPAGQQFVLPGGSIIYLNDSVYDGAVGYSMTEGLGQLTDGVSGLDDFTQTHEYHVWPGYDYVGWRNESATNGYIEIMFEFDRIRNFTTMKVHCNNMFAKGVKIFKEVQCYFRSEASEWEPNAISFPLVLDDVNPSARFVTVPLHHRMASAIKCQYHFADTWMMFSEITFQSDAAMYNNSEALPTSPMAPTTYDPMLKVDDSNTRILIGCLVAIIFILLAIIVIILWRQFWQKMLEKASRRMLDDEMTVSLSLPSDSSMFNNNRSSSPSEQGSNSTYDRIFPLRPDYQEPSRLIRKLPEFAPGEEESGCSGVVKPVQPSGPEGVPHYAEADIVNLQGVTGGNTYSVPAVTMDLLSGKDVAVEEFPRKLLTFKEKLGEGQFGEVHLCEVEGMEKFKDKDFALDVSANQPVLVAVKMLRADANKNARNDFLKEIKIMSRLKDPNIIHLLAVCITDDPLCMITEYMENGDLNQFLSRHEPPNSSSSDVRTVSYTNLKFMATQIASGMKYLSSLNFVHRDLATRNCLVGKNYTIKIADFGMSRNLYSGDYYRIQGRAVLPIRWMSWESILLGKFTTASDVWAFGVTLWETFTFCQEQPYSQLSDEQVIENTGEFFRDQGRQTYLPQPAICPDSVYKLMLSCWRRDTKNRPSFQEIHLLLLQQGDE

[6] = target: T2, Discoidin domain-containing receptor 2 (Homo sapiens); conditions: at 10 µM
[7] = target: T3, Myotonin-protein kinase (Homo sapiens) (UniProt Q09013); conditions: at 1 µM
T3 sequence (whole entry): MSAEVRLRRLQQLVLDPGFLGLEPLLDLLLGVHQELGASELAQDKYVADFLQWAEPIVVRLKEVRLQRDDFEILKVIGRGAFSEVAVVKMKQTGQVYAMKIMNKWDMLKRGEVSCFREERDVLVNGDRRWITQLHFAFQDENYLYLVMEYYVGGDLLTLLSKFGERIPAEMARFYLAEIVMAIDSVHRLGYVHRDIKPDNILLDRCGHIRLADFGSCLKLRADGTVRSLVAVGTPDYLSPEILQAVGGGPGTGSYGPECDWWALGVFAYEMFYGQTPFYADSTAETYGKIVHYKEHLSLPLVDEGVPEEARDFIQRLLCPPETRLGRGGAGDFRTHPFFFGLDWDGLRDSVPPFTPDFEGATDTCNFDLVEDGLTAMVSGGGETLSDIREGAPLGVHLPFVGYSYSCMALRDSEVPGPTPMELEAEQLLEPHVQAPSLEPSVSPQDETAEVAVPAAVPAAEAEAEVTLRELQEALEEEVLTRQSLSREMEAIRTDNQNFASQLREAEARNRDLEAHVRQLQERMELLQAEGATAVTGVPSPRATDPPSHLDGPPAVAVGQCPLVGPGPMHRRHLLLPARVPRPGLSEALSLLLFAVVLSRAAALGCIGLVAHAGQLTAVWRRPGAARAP

[8] = target: T3, Myotonin-protein kinase (Homo sapiens); conditions: at 10 µM
[9] = target: T4, Serine/threonine-protein kinase 17A (Homo sapiens) (UniProt Q9UEE5); conditions: at 1 µM
T4 sequence (whole entry): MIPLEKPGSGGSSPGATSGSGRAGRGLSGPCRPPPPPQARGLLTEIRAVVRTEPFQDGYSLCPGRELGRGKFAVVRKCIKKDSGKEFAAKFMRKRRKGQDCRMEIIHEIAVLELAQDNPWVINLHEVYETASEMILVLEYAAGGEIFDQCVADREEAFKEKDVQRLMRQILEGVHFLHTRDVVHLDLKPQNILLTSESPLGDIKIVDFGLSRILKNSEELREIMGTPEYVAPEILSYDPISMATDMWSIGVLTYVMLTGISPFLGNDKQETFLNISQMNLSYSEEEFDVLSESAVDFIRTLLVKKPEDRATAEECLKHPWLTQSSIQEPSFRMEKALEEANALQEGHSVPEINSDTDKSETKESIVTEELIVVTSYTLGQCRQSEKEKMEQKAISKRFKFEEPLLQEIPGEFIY

[10] = target: T4, Serine/threonine-protein kinase 17A (Homo sapiens); conditions: at 10 µM
[11] = target: T5, Dual specificity tyrosine-phosphorylation-regulated kinase 2 (Homo sapiens) (UniProt Q92630); conditions: at 1 µM
T5 sequence (whole entry): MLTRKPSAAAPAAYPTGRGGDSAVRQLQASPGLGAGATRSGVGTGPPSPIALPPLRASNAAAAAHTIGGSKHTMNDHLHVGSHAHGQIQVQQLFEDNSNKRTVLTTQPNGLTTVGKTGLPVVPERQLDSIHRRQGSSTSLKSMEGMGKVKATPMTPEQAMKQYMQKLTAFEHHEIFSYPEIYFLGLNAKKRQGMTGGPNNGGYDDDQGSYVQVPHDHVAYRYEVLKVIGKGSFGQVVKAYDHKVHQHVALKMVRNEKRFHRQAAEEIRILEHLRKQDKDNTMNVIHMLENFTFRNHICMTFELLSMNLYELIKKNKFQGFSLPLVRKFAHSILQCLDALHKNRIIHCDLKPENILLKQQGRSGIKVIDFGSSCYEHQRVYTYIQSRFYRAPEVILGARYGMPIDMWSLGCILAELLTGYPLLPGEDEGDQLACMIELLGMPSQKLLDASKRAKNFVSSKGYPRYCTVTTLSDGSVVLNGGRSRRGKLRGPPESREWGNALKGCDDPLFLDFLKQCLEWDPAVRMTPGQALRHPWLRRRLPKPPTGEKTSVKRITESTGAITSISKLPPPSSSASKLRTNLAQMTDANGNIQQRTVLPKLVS

[12] = target: T5, Dual specificity tyrosine-phosphorylation-regulated kinase 2 (Homo sapiens); conditions: at 10 µM
[13] = target: T6, Ephrin type-A receptor 1 (Homo sapiens) (UniProt P21709); conditions: at 1 µM
T6 sequence (whole entry): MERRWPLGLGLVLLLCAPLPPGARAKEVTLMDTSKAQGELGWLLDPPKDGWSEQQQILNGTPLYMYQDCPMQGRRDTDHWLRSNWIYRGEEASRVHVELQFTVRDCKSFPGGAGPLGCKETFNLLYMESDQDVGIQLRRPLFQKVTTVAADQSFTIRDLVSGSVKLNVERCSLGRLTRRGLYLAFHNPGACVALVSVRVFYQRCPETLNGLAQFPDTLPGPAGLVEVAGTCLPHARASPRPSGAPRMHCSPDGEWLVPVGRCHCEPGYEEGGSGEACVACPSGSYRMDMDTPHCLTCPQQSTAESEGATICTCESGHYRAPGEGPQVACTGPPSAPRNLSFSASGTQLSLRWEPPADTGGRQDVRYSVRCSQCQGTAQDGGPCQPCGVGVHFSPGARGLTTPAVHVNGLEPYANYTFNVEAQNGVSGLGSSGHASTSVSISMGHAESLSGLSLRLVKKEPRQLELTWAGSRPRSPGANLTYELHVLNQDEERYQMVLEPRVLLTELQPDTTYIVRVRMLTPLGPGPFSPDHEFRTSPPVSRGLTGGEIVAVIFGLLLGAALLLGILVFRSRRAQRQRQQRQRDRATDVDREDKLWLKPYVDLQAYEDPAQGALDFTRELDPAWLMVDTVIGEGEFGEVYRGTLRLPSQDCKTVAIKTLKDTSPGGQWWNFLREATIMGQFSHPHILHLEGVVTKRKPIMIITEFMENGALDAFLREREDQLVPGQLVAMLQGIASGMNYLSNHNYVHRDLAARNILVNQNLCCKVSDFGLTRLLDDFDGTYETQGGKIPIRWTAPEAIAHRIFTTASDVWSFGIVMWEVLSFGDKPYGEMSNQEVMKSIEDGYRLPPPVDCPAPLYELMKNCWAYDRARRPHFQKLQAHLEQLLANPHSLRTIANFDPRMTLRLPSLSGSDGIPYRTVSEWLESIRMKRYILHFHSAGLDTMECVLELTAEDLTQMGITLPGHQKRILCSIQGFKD

[14] = target: T6, Ephrin type-A receptor 1 (Homo sapiens); conditions: at 10 µM
[15] = target: Ephrin type-A receptor 2 (Homo sapiens) (UniProt P29317); conditions: at 1 µM
Chain of Ephrin type-A receptor 2 (Homo sapiens) (P29317 whole entry): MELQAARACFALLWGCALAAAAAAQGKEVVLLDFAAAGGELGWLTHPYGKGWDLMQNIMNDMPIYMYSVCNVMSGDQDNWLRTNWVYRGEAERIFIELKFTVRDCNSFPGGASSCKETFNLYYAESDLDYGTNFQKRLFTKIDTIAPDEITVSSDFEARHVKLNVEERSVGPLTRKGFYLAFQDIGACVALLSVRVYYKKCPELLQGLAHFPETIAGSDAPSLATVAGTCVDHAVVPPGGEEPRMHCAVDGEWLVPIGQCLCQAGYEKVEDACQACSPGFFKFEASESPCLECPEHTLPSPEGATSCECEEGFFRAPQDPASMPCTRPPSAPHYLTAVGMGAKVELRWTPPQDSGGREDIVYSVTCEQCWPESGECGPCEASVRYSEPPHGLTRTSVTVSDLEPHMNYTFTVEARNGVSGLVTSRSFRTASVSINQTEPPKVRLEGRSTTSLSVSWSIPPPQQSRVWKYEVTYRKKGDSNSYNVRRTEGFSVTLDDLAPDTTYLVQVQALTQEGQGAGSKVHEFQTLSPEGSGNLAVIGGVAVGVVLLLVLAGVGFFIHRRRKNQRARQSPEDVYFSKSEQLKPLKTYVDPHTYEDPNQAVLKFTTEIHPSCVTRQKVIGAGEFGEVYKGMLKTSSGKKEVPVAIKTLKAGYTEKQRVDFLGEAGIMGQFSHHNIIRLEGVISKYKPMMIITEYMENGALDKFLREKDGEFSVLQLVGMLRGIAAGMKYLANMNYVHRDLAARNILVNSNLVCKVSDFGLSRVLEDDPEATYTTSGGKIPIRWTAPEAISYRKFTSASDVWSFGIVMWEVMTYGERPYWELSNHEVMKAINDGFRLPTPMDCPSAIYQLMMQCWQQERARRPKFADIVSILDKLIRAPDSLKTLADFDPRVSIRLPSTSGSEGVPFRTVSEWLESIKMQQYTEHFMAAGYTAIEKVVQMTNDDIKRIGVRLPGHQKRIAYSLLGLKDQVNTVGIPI

[16] = target: Ephrin type-A receptor 2 (Homo sapiens) (UniProt P29317); conditions: at 10 µM
[17] = target: T7, Ephrin type-A receptor 3 (Homo sapiens) (UniProt P29320); conditions: at 1 µM
T7 sequence (whole entry): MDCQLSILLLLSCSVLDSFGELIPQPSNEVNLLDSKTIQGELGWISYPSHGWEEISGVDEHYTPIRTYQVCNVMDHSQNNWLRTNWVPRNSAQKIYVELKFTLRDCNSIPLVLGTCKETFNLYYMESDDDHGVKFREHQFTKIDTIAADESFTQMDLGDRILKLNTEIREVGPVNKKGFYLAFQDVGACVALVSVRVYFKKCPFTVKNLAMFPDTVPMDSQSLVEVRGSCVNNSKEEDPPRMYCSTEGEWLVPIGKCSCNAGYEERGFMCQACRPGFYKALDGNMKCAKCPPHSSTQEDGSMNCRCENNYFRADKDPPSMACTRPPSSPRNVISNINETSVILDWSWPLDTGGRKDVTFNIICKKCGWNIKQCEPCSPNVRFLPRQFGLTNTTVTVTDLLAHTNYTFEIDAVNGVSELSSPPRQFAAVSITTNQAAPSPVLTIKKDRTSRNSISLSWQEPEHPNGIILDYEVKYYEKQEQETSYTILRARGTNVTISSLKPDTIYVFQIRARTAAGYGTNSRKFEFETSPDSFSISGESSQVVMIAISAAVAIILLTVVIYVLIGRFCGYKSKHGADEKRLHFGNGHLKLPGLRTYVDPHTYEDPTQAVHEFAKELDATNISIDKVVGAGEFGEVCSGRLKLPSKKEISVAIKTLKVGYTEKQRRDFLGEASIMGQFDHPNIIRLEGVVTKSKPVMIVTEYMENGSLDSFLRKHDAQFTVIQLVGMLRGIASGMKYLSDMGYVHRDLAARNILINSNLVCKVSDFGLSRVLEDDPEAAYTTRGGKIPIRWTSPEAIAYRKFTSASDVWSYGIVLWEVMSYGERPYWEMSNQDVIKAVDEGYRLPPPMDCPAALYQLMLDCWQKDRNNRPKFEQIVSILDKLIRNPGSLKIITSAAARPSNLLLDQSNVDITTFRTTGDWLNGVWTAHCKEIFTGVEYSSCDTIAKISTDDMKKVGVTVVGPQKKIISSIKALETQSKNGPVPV

[18] = target: Death-associated protein kinase 2 (Homo sapiens) (UniProt Q9UIK4); conditions: at 10 µM

Chain of Death-associated protein kinase 1 (Homo sapiens) (P53355 whole entry, looked up): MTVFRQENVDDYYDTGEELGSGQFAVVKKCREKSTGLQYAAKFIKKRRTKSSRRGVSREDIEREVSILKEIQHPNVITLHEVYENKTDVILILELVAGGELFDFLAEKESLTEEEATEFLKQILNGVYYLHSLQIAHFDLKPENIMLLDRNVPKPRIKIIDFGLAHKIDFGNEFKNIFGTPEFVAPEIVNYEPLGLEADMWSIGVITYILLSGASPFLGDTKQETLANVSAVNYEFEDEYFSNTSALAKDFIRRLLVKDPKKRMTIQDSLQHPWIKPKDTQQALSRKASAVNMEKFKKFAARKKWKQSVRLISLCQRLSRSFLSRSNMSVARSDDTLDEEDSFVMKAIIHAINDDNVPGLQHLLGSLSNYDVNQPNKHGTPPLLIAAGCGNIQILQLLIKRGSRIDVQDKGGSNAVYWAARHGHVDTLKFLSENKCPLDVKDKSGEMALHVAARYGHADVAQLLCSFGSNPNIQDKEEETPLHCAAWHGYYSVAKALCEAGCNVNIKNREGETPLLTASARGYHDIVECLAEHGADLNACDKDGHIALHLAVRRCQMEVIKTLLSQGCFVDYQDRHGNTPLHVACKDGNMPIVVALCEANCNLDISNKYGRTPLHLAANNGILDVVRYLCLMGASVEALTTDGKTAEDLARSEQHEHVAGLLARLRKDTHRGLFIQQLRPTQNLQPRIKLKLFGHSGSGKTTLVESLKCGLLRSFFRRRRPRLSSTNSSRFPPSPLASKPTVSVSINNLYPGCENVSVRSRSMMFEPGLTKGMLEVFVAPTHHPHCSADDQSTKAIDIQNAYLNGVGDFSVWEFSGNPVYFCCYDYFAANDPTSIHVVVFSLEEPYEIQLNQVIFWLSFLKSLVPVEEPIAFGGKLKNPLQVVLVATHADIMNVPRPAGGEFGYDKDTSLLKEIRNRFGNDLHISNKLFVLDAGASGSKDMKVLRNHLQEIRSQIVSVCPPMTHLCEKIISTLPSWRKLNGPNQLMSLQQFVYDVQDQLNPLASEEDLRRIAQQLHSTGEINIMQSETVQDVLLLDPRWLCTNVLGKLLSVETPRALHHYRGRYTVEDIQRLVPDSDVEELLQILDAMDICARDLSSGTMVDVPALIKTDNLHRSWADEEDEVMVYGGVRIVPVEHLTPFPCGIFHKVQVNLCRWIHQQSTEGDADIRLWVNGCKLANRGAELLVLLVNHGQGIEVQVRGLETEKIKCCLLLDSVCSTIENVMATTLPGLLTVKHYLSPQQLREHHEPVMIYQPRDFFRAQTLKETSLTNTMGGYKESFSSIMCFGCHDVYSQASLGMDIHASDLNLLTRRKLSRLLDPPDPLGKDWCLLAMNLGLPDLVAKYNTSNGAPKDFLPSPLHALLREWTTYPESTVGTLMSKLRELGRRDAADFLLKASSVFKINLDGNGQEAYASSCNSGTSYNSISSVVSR
Chain of Death-associated protein kinase 2 (Homo sapiens) (Q9UIK4 whole entry, looked up): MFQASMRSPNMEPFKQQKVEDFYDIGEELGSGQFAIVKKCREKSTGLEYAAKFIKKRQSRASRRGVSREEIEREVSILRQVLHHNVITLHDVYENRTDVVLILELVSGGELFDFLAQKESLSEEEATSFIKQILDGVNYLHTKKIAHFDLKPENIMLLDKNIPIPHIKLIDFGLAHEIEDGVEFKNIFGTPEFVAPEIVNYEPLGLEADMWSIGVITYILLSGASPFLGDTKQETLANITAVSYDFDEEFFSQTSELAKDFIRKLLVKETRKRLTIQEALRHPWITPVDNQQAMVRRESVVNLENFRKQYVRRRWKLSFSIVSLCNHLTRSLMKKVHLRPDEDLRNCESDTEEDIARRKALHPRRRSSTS

SMILES	residual activity [1] [%]	residual activity [2] [%]	residual activity [3] [%]	residual activity [4] [%]	residual activity [5] [%]	residual activity [6] [%]	residual activity [7] [%]	residual activity [8] [%]	residual activity [9] [%]	residual activity [10] [%]	residual activity [11] [%]	residual activity [12] [%]	residual activity [13] [%]	residual activity [14] [%]	residual activity [15] [%]	residual activity [16] [%]	residual activity [17] [%]	residual activity [18] [%]
Cc1nc(-c2ccccc2)c(-c2ccncc2)o1	95	99	124	113	50	36	104	102	120	77	99	87	103	81	93	59	92	–
Cc1cc2ncc(-c3ccccc3)nc2cc1C	88	99	95	67	102	90	97	135	70	95	85	105	96	105	109	97	103	–
COc1cc2ncnc(Nc3ccc(O)c(Br)c3)c2cc1OC	76	–	73	96	90	55	105	116	77	18	48	10	35	8	90	30	79	77
Cc1cncc2cccc(S(=O)(=O)N3CCCN(C(=O)CN)C[C@H]3C)c12	85	90	66	35	126	94	–	–	–	–	91	94	54	7	92	56	96	–
Oc1n[nH]c2nnc(-c3c(-c4ccccc4)nn4ccccc34)cc12	39	62	85	92	92	95	69	83	78	34	99	95	93	79	92	109	94	43
Oc1ccc(-c2nc(-c3ccc(F)cc3)c(-c3ccncc3)[nH]2)cc1	76	110	113	76	69	20	112	88	–	–	99	76	87	16	93	57	105	97
CC#CC(=O)Nc1cc2c(Nc3ccc(F)c(Cl)c3)ncnc2cn1	90	88	77	96	96	93	113	115	105	105	102	93	102	105	100	101	113	104
COc1cccc(-c2cc(=O)c3ccccc3o2)c1N	90	99	107	120	91	–	122	96	101	70	100	94	99	92	97	117	110	99
